Reference: ChEMBL document CHEMBL4513216, “Probing the Open Global Health Chemical Diversity Library for Multistage-Active Starting Points for Next-Generation Antimalarials” (ACS Infect Dis, 2020)
The whole screen tested about 69,000 compounds, of which about 8,600 (12%) showed an effect of 50% or more. Only a selection was taken, and strong results are over-represented in it overall.

system: Plasmodium berghei; experiment: Screen against P. berghei liver stage (PbLuc), transformed with Luciferase, at 10uM; type: functional, HepG2; details: tested at 10 uM

SMILES | INHIBITION [%]
Cc1cc(CN(Cc2cccnc2)CC2CCCO2)on1 (centres undefined) | 48.2
Cc1cc(CN(C)C(=O)CN2CC3(CCNCC3)OC2=O)no1 | -20.7
O=C(O)[C@@H]1CCCN1c1nccc(Nc2ccccc2)n1 | 0.618
O=C1CNc2ncnc(N3CCN(Cc4ccccc4)CC3)c2N1 | 30
CS(=O)(=O)c1cncnc1C1CCCN(C(=O)Cc2ccccc2F)C1 (centres undefined) | 17.985
c1csc(CN2CCCN(c3ncnc4[nH]ccc34)CC2)c1 | 38.4
Cc1ccc(CNc2cc3c(cc2Cl)NC(=O)CO3)cc1C | 56
O=S1(=O)C[C@@H]2[C@H](C1)N(Cc1ncc[nH]1)CCN2CCCc1ccccc1 | 34.275
Cc1ccc(S(=O)(=O)N2C[C@H]3C[C@H](NC(=O)c4ccccn4)[C@H]3C2)cc1 | 92.9
O=C(c1cnccn1)N1CC[C@H]2[C@H]1CCN2S(=O)(=O)C1CC1 | 71
CCCC(=O)N1CCCN(C(=O)c2oc(C)nc2C)CC1 | 80
CC(NC(=O)C1CCN(C(C)C)CC1)c1nncn1C1CCCC1 (centres undefined) | 17.8
COc1ccccc1N1CCN(Cc2cnc3c(c2)c(C)nn3C)CC1 | 32.3
c1cnc2[nH]c(C3CCNCC3)c(CN3CCOCC3)c2c1 | 6.32
C[C@@H]1CN(c2nc3c(cc2C(N)=O)CCC3)C[C@]1(C)O | -13.8
Cc1ccc(CN2C[C@@H](c3ccccc3)[C@@]3(CCNC3=O)C2)o1 | -2.46
CN(C)C(=O)N1Cc2nnn(C)c2C(COCc2cccnc2)C1 (centres undefined) | 27.6
COCCNC(=O)Nc1ccc(-n2cncn2)c(F)c1 | 58.2
CCOCCN1CCN(Cc2nc(C3CC3)no2)CC1CC (centres undefined) | 38.7
COc1ccc(CN(C)c2ncc(S(N)(=O)=O)s2)c(OC)c1 | -28.2
O=C(O)c1cn(CC2CCCN(c3nc4ccccc4s3)C2)nn1 (centres undefined) | 46.6
CC(C)Oc1ncccc1CNC(=O)N1CCC(n2cccc2)CC1 | -69
Cc1ccnn1CC(=O)Nc1cc(-c2ccncc2)[nH]n1 | 63.4
Cc1[nH]c2c(C)cccc2c1CC(=O)N(C)CCN(C)C | 34.15
Cc1nc(Nc2nnc(C)s2)cc(C2CCCN2)n1 (centres undefined) | -24.595
CC(=O)Nc1nc(C(=O)Nc2ccc(F)cc2)cs1 | 31.1
CN1CCN(C(=O)CCc2ccccc2)Cc2cccnc21 | -54.5

SMILES | INHIBITION [%]
Cc1noc(CNC(=O)CN(C)c2nc3c(C)ccc(C)c3s2)n1 | 57.8
Cc1ccc(CN2CC(O)CN(C(=O)C3CC3)CC2=O)cc1 (centres undefined) | 7.85
O=C(c1sccc1C1CC1)N1CCN(c2nccs2)CC1 | 36.3
Cc1ccsc1C1CC(=O)Nc2c1cnn2C(C)C (centres undefined) | 11.9
CCN(CC(=O)N(C)C)C(=O)c1nc(C)n(-c2ccccc2Cl)n1 | -28.7
Cc1cnn(CCNCc2nc(CNC(=O)c3ccccc3)no2)c1 | 7.08
Cc1cc(NC(=O)CNC2CCc3ncnn3C2)no1 (centres undefined) | 17.4
C[C@@H]1C[C@H](C(F)(F)F)n2nc(C3CCN(S(=O)(=O)N(C)C)CC3)cc2N1 | -2.11
[O-][S+](CCN1CCc2[nH]nc(C(F)(F)F)c2C1)c1ccccc1 (centres undefined) | 36.3
O=c1c2sccc2nc2n1CCN(Cc1ccsc1)CC2 | 5.11
Cc1noc(C)c1-c1cncc(CC2CCN(C(=O)c3cc[nH]n3)C2)n1 (centres undefined) | 22
O=C(c1ccnn1-c1ccc2ccccn12)N1CCCC1 | 30.3
O=C(c1cnccn1)N1C[C@@H]2[C@@H](C1)OCC(=O)N2CC1CCCC1 | 91.9
O=c1c(S(=O)(=O)N2CCCC2)cccn1Cc1c(F)cccc1Cl | 7.92
CN(C)C(=O)CN1C(=O)CO[C@@H]2CN(c3ccccn3)C[C@H]21 | 21.7
CN1CC(=O)N(c2ccsc2)CC12CCN(C(=O)N1CCCC1)C2 (centres undefined) | -5.05
CCC(C(=O)N1CCN(C(=O)N2CCOCC2)CC1)n1cccn1 (centres undefined) | 33
CNc1cncc(C2CCCN2Cc2cccc(C)n2)n1 (centres undefined) | 45.6
CN(Cc1nc(Cc2cccc(F)c2)no1)C1CCOCC1 | -24.2
COCCCN(Cc1ccccn1)Cc1ccnn1C1CCCCO1 (centres undefined) | 34.1
O=S(=O)(c1c(N2CCCC2)ccc2nonc12)N1CCCC1 | 17.7
N#Cc1ccc(CN(CC(N)=O)C2CCCC2)c(Br)c1 | 90.2
COCCc1noc(Cn2c(=O)[nH]c3ccccc32)n1 | -16.5
Cc1ncc(CC(=O)N2CCCCC2CCN2CCCC2)c(=O)[nH]1 (centres undefined) | 61.8
CCC(=O)N1CCC2(C=C(C(=O)N(C)C)c3ccccc32)CC1 | 53
CCc1nc(NC2CCN(CC(=O)NC3CC3)CC2)c2cnn(C)c2n1 | 21.8
CN(Cc1cn2c(n1)CN(C(=O)CC1CC1)CC2)Cc1ccco1 | 30.1
